Tests used:
[1] = system: Vero E6 infected with SARS-CoV-2; experiment: morphology score (similarity to uninfected cells); higher = more like uninfected cells; settings: 24 h
[2] = system: Vero E6 infected with SARS-CoV-2; experiment: SARS-CoV-2 infection rate relative to infected DMSO; higher = more infection, active = 60 or less; settings: 24 h

Structure (SMILES)	morphology score [1]	SARS-CoV-2 infection rate [2]
Nc1nccc(-c2c(-c3ccc(F)cc3)ncn2C2CCCCC2)n1 (0.833333 µM)	0.197	103% (inactive)
CCCCCCCCCCCCCCCCCCOP(=O)([O-])OC1CC[N+](C)(C)CC1 [perifosine] (10 µM)	0.116	104% (inactive)
c1ccc(NCc2ccc(CNc3ccccn3)cc2)nc1 (10 µM)	-0.0443	102% (inactive)
COc1cc([C@@H]2c3cc4c(cc3[C@@H](O[C@@H]3O[C@@H]5CO[C@@H](C)O[C@H]5[C@H](O)[C@H]3O)[C@H]3COC(=O)[C@H]23)OCO4)cc(OC)c1OP(=O)(O)O [etoposide-phosphate] (10 µM)	0.101	94.5% (inactive)
CNC(=O)c1cc(Oc2ccc(NC(=O)Nc3ccc(Cl)c(C(F)(F)F)c3)c(F)c2)ccn1 [regorafenib] (0.833333 µM)	0.0372	110% (inactive)
COC(=O)C1=CO[C@@H](O)[C@@H]2C(CO)=CC[C@H]12 [genipin] (10 µM)	0.291	112% (inactive)
Cc1cc(C(=O)Nc2cccc(C(=O)Nc3cccc(C(F)(F)F)c3)c2)on1 (10 µM)	-0.209	115% (inactive)
COc1cc(OC)c(/C=C/S(=O)(=O)Cc2ccc(OC)c(OP(=O)(O)O)c2)c(OC)c1 [briciclib] (0.833333 µM)	-0.0884	92% (inactive)
COc1ccc(COc2cc3oc(=O)c4cc(C(C)O)ccc4c3cc2OC)cc1 (centres undefined) [palomid-529] (10 µM)	0.0689	113% (inactive)
CCCCc1nn(-c2ccccc2C(F)(F)F)c(=O)n1Cc1ccc(-c2ccccc2S(=O)(=O)NC(=O)c2sccc2C)cc1 (10 µM)	0.0872	104% (inactive)
COc1cc2c(Oc3ccc4[nH]c(C)cc4c3F)ccnc2cc1OCC1(N)CC1 [anlotinib] (10 µM)	-0.207	100% (inactive)
CC(C)(O)C(=O)Nc1ccc([N+](=O)[O-])c(C(F)(F)F)c1 [2-hydroxyflutamide] (10 µM)	0.0933	108% (inactive)
C=CC(=O)Nc1cccc(Oc2nc(Nc3ccc(N4CCN(C)CC4)cc3)nc3ccsc23)c1 [olmutinib] (0.833333 µM)	-0.0965	94.5% (inactive)
CC[C@@](C)(Nc1ccnc(-c2c[nH]c3ncccc23)n1)C(=O)NCC(F)(F)F [decernotinib] (10 µM)	0.178	108% (inactive)
CCc1cccc(CC)c1NC(=O)N1Cc2[nH]nc(NC(=O)c3ccc(N4CCN(C)CC4)cc3)c2C1 (10 µM)	0.108	113% (inactive)
Oc1cc(O)cc(/C=C/c2ccc(O)c(O)c2)c1 [piceatannol] (10 µM)	-0.206	112% (inactive)
C=CC(=O)c1ccc2ccccc2c1 [JAK3-inhibitor-V] (10 µM)	0.0151	102% (inactive)
CN(C/C=C/C#CC(C)(C)C)Cc1cccc2ccccc12 [terbinafine] (10 µM)	0.413	81% (inactive)
CCOC(=O)[C@H](Cc1ccccc1)NC(=O)c1cc(Cl)c(OCCN2CCN(C)CC2)c(Cl)c1O (10 µM)	0.414	76.5% (inactive)
CC[N+](CC)(CC)CCOc1cccc(OCC[N+](CC)(CC)CC)c1OCC[N+](CC)(CC)CC [gallamine-triethiodide] (10 µM)	-0.128	112% (inactive)
Clc1ccc(Nc2nnc(Cc3ccncc3)c3ccccc23)cc1 [vatalanib] (10 µM)	0.199	96% (inactive)

Structure (SMILES)	morphology score [1]	SARS-CoV-2 infection rate [2]
CC(C)C[C@H](CN)CC(=O)O (10 µM)	-0.0821	106% (inactive)
O=C(NCCO)c1cccc(-c2cc(Nc3ccc(OC(F)(F)F)cc3)ncn2)c1 (10 µM)	-0.0129	98.5% (inactive)
Nc1nc(=O)c2sc(=O)n([C@@H]3O[C@H](CO)[C@@H](O)[C@H]3O)c2[nH]1 (10 µM)	0.013	100% (inactive)
Nc1ccc(S(=O)(=O)NC(=O)c2ccccc2)cc1 [sulfabenzamide] (10 µM)	0.0893	106% (inactive)
N[C@H]1C(O)O[C@H](CO)[C@@H](O)[C@@H]1O (mixture of isomers) [glucosamine] (10 µM)	-0.0432	105% (inactive)
CN1[C@@H]2CC[C@H]1C[C@@H](OC(=O)[C@H](CO)c1ccccc1)C2 [hyoscyamine] (10 µM)	0.139	90.5% (inactive)
Cc1ccc(/C=C2/C(=O)C3(C)CCC2C3(C)C)cc1 (centres undefined) [3-(4-methylbenzylidene)camphor] (10 µM)	-0.0397	114% (inactive)
Cc1ncc(CO)c(/C=N/NC(=O)c2ccncc2)c1O [pyridoxal-isonicotinoyl-hydrazone] (10 µM)	-0.0797	100% (inactive)
C[C@H](Nc1ncnc2nc[nH]c12)c1cc2cccc(Cl)c2c(=O)n1-c1ccccc1 [duvelisib] (0.833333 µM)	0.0653	99% (inactive)
CC1(C)O[C@@H]2C[C@H]3[C@@H]4CCC5=CC(=O)C=C[C@]5(C)[C@H]4[C@@H](O)C[C@]3(C)[C@]2(C(=O)CO)O1 [desonide] (10 µM)	0.0066	107% (inactive)
CC1(C)S[C@@H]2[C@H](NC(=O)[C@H](NC(=O)N3CCN(S(C)(=O)=O)C3=O)c3ccccc3)C(=O)N2[C@H]1C(=O)O [mezlocillin] (10 µM)	0.0709	97% (inactive)
O=C(O)CCCCN(CCc1ccccc1OCc1ccc(CCc2ccccc2)cc1)Cc1ccc(C(=O)O)cc1 [cinaciguat] (10 µM)	-0.0659	102% (inactive)
C[C@H](N)C(=O)O [L-alanine] (10 µM)	-0.118	111% (inactive)
CC(C)[C@H](C(=O)Nc1ccc(C(=O)NO)cc1)c1ccccc1 (10 µM)	0.0602	104% (inactive)
Nc1nc(NC2CC2)c2ncn([C@H]3C=C[C@@H](CO)C3)c2n1 (10 µM)	0.0446	102% (inactive)
CCCNCC(O)COc1ccccc1C(=O)CCc1ccccc1 (centres undefined) [propafenone] (0.833333 µM)	-0.109	110% (inactive)
C[C@@]1(O)[C@H](O)[C@@H](CO)O[C@H]1n1ccc(N)nc1=O (10 µM)	0.0553	103% (inactive)
Cc1cc(O)c(-c2ccc([C@@H](C)CN)cc2)c2c1[nH]c(=O)c1sccc12 (0.833333 µM)	-0.046	95% (inactive)
O=C(O)P(=O)(O)O [foscarnet] (10 µM)	0.202	98% (inactive)
CC(C)Cn1cnc2c(N)nc3ccccc3c21 [imiquimod] (10 µM)	0.0803	106% (inactive)
Cc1c(F)cc(C(=O)NC2CC2)cc1-c1ccc(C(=O)NCC(C)(C)C)cn1 [losmapimod] (10 µM)	0.0455	98.5% (inactive)

Structure (SMILES)	morphology score [1]	SARS-CoV-2 infection rate [2]
CC(C)(C)NCC(O)COc1cccc2[nH]c(=O)[nH]c12 (centres undefined) (10 µM)	0.0723	103% (inactive)
CC(C)[C@H](CO)Nc1nc(Nc2ccc(C(=O)O)c(Cl)c2)c2ncn(C(C)C)c2n1 [purvalanol-B] (10 µM)	-0.00736	101% (inactive)
CCCCNc1cc(C(=O)O)cc(S(N)(=O)=O)c1Oc1ccccc1 [bumetanide] (10 µM)	0.0462	102% (inactive)
CC1=C(C(=O)O)N2C(=O)[C@@H](NC(=O)[C@H](N)C3=CCC=CC3)[C@H]2SC1 [cephradine] (10 µM)	0.0689	106% (inactive)
CC(C)(O)C(Cl)(Cl)Cl [chlorobutanol] (10 µM)	0.123	106% (inactive)
CCCOc1ccc2c(c1)CC[C@@H]1[C@@H]2CC[C@]2(C)[C@@H](OC)CC[C@@H]12 [promestriene] (10 µM)	0.169	99.5% (inactive)
O=C(c1ccc(CN2CCOCC2)cc1)N1CCN(C2CC2)CC1 [bavisant] (10 µM)	-0.0555	100% (inactive)
OC[C@H]1O[C@H](O[C@]2(CCl)O[C@H](CCl)[C@@H](O)[C@@H]2O)[C@H](O)[C@@H](O)[C@H]1Cl [sucralose] (10 µM)	0.0888	97% (inactive)
O=C(O)/C=C/CO [trans-4-hydroxycrotonic-acid] (10 µM)	0.0958	90.5% (inactive)
C[C@]1(O)C[C@@H](c2nc(-c3ccc4ccc(-c5ccccc5)nc4c3)c3c(N)nccn32)C1 [linsitinib] (10 µM)	0.275	88.5% (inactive)
CCc1cc2cc(OC)c(OC)cc2c(Cc2ccccc2)n1 [moxaverine] (10 µM)	0.495	86% (inactive)
Nc1nc(=O)n([C@@H]2O[C@H](CO)[C@@H](O)[C@@H]2F)cc1I [fiacitabine] (10 µM)	-0.0647	111% (inactive)
NC1CCN(c2cccc(Cl)n2)CC1 (10 µM)	-0.122	108% (inactive)
CCc1cn([C@H]2C[C@H](O)[C@@H](CO)O2)c(=O)[nH]c1=O [edoxudine] (10 µM)	0.0361	108% (inactive)
O=C1C2CCN(CC2)C1(CO)CO (10 µM)	0.273	83.5% (inactive)
N#C/C(=C\c1ccc(O)c(O)c1)C(=O)NCc1ccccc1 (10 µM)	0.214	98% (inactive)
Cc1nc(N)sc1CCN [amthamine] (10 µM)	0.148	92.5% (inactive)
CCOc1ccccc1C(=O)O [2-ethoxybenzoic-acid] (10 µM)	0.0437	115% (inactive)
O=C1O[C@H](CO)[C@@H](O)[C@H](O)[C@H]1O [gluconolactone] (10 µM)	0.0736	98% (inactive)
OCc1ccc(CO)o1 [2,5-furandimethanol] (10 µM)	0.0908	112% (inactive)

From the supplement of paper PMC13380429
